In the antibiotic and cytotoxicity screens of Wong et al. (2023):
Out of some 39,000 compounds screened, about 3,300 (8.5%) were called active. The sample as a whole holds a higher share of actives than the screen did.

tested on: HepG2; experiment: cytotoxicity call (relative viability < 0.9); settings: 10 µM

SMILES | cytotoxicity call
Cc1cccnc1[C@@H](NC(=O)C1CCN(CCOc2ccc(Cl)cc2Cl)CC1)c1ccc(F)cc1 | inactive
CC(C)NC(=O)N(C)C[C@H]1OCCCC[C@H](C)Oc2ccc(NC(=O)Nc3ccc(F)cc3)cc2C(=O)N([C@H](C)CO)C[C@@H]1C | inactive
CN(C)CC(=O)N[C@@H]1CC[C@H](CCNC(=O)C2CC2)O[C@@H]1CO | inactive
CC(C)CC#Cc1ccc2c(c1)O[C@H](CN(C)Cc1cncnc1)[C@H](C)CN([C@@H](C)CO)S2(=O)=O | inactive
C[C@@H]1CCCCO[C@H](CN(C)CC2CCCCC2)[C@H](C)CN([C@@H](C)CO)C(=O)c2cc(NS(=O)(=O)c3cccs3)ccc2O1 | active
O=C(O[C@@H]1O[C@@H]2COC(=O)c3cc(O)c(O)c(O)c3-c3c(cc(O)c(O)c3O)C(=O)O[C@H]2[C@H](OC(=O)c2cc(O)c(O)c(O)c2)[C@H]1OC(=O)c1cc(O)c(O)c(O)c1)c1cc(O)c(O)c(O)c1 | active
C[C@@H]1CN([C@H](C)CO)C(=O)Cc2cc(NC(=O)Cc3cn(C)c4ccccc34)ccc2O[C@@H]1CN(C)C(=O)Nc1ccc(C(F)(F)F)cc1 | inactive
C[C@@H]1CN([C@H](C)CO)C(=O)c2c(c3ccccc3n2C)-c2ccccc2CO[C@@H]1CN(C)Cc1ccc(O)cc1 | inactive
O=C(C[C@H]1C[C@H]2c3cc(NS(=O)(=O)c4ccc(F)cc4)ccc3O[C@H]2[C@H](CO)O1)NCc1cccnc1 | inactive
CC(=O)[C@@]12C=CCC[C@@H]1C[C@@H](C(=O)Nc1c(C)cccc1Cl)N2C(=O)c1nc(C)oc1C(F)(F)F | inactive
CO[C@H](C(=O)N(C)C[C@@H]1OCc2ccccc2-c2c(n(C)c3ccccc23)C(=O)N([C@H](C)CO)C[C@H]1C)c1ccccc1 | inactive
COc1ccc(NC(=O)N(C)C[C@@H]2Oc3ccc(NC(=O)Cn4cnnn4)cc3C(=O)N([C@@H](C)CO)C[C@@H]2C)cc1 | inactive
FC(F)(F)c1ccc(CSc2c[nH]c3ccccc23)cc1 | inactive
C[C@@H]1CN([C@@H](C)CO)C(=O)c2cc(NC(=O)c3ccccc3)ccc2O[C@@H](C)CCCCO[C@H]1CN(C)C(=O)Nc1cccc2ccccc12 | active
C[C@@H]1CN([C@@H](C)CO)C(=O)Cc2cc(NS(=O)(=O)c3ccc(F)cc3)ccc2O[C@@H]1CN(C)CC1CC1 | inactive
C[C@@H]1CN([C@H](C)CO)C(=O)Cc2cc(NC(=O)Nc3cccc4ccccc34)ccc2O[C@@H]1CN(C)Cc1ccccc1 | active
Cl.NCCCC(N)C(=O)O (stereo not given) | active
Cc1ccc(S(=O)(=O)N(C)C[C@H]2Oc3c(NC(=O)Nc4cccc5ccccc45)cccc3C(=O)N([C@@H](C)CO)C[C@H]2C)cc1 | inactive
O=c1cc[nH]c(=S)[nH]1 | inactive
COc1ccc(CN2CCN(C(c3ccc(F)cc3)c3ccc(F)cc3)CC2)c(OC)c1OC.Cl | active

SMILES | cytotoxicity call
C[C@@H]1CN([C@H](C)CO)C(=O)Cc2cc(NC(=O)C3CCCCC3)ccc2O[C@@H]1CN(C)C(=O)Nc1ccc(C(F)(F)F)cc1 | inactive
O=C(C[C@@H]1C=C[C@@H](NC(=O)C2CC2)[C@H](CO)O1)NCCCN1CCOCC1 | inactive
CCCCN1CC=C[C@@]23O[C@@H]4C=CCCOC(=O)[C@@H]4[C@H]2C(=O)N([C@@H](C)CO)[C@@H]3C1=O | inactive
Cc1noc(C)c1S(=O)(=O)N(C)C[C@H]1Oc2ccc(NC(=O)Cn3cnnn3)cc2C(=O)N([C@H](C)CO)C[C@H]1C | inactive
C[C@H](CO)N1C[C@H](C)[C@@H](CN(C)S(=O)(=O)c2cn(C)cn2)Oc2ccc(NC(=O)c3ccncc3)cc2C1=O | inactive
CNC[C@@H]1OCCCC[C@@H](C)Oc2ccc(NC(=O)Nc3ccc(C(F)(F)F)cc3)cc2C(=O)N([C@H](C)CO)C[C@@H]1C | inactive
C[C@H](CO)N1C[C@H](C)[C@H](CN(C)CC2CC2)OCCCC[C@H](C)Oc2ccc(NC(=O)Nc3ccc4c(c3)OCO4)cc2C1=O | inactive
Cc1noc(C)c1NC(=O)N(C)C[C@H]1Oc2ccc(NC(=O)Nc3ccc(C(F)(F)F)cc3)cc2CC(=O)N([C@H](C)CO)C[C@@H]1C | inactive
COc1ccc(NC(=O)Nc2cccc3c2O[C@@H](CN(C)Cc2ccc(Oc4ccccc4)cc2)[C@H](C)CN([C@@H](C)CO)C3=O)cc1 | active
C[C@H]1CCCCO[C@H](CN(C)S(=O)(=O)c2ccccc2)[C@@H](C)CN([C@@H](C)CO)C(=O)c2cc(NC(=O)Nc3ccc(C(F)(F)F)cc3)ccc2O1 | active
COc1ccc(NC(=O)Nc2ccc3c(c2)C(=O)N([C@@H](C)CO)C[C@H](C)[C@H](CN(C)Cc2ccncc2)OCCCC[C@H](C)O3)cc1 | inactive
C[C@H](CO)N1C[C@H](C)[C@H](CN(C)C(=O)Nc2ccc(C(F)(F)F)cc2)Oc2c(NC(=O)Nc3ccccc3)cccc2C1=O | inactive
COc1ccccc1S(=O)(=O)N[C@H]1CC[C@@H](CCNC(=O)C2CCOCC2)O[C@H]1CO | inactive
O=C(C[C@@H]1C=C[C@H](NS(=O)(=O)c2ccccc2F)[C@H](CO)O1)NCCCN1CCOCC1 | inactive
Cc1ccc(S(=O)(=O)N(C)C[C@H]2Oc3c(NS(=O)(=O)c4ccc(F)cc4)cccc3C(=O)N([C@H](C)CO)C[C@@H]2C)cc1 | inactive
C[C@@H]1CCCCO[C@@H](CN(C)Cc2ccc(C(=O)O)cc2)[C@H](C)CN([C@@H](C)CO)C(=O)c2cc(NC(=O)c3ccccc3)ccc2O1 | inactive
C[C@@H]1CN([C@H](C)CO)C(=O)c2cc(NS(=O)(=O)c3ccc(Cl)cc3)ccc2O[C@@H](C)CCCCO[C@H]1CN(C)C(=O)Nc1ccccc1 | inactive
COCC(=O)N1CC[C@]2(CC1)CN([C@H](CO)c1[nH]c3cc(ccc3c12)OC)C(=O)Nc1ccccc1F | inactive
CC(C)(C)[C@H]1CCc2c(sc3nc(-c4ccccc4)cn23)C1 | inactive
C[C@@H]1CCCCO[C@H](CN(C)S(=O)(=O)c2ccc(Cl)cc2)[C@@H](C)CN([C@@H](C)CO)C(=O)c2cc(NC(=O)C3CCCCC3)ccc2O1 | inactive

SMILES | cytotoxicity call
Cc1ccc(S(=O)(=O)Nc2ccc3c(c2)C(=O)N([C@H](C)CO)C[C@@H](C)[C@H](CN(C)C(=O)Cc2ccccc2)OCCCC[C@@H](C)O3)cc1 | inactive
C[C@@H]1CCCCO[C@@H](CN(C)CC2CCCCC2)[C@@H](C)CN([C@@H](C)CO)C(=O)c2cc(NS(=O)(=O)c3ccccc3)ccc2O1 | inactive
C[C@@H]1CN([C@H](C)CO)C(=O)c2cc(C#Cc3ccccc3)cnc2O[C@H]1CN(C)C(=O)CCN1CCCCC1 | inactive
CCS(=O)(=O)N[C@@H]1C=C[C@H](CC(=O)NCc2ccccn2)O[C@@H]1CO | inactive
Cc1ccc(S(=O)(=O)Nc2ccc3c(c2)C(=O)N([C@@H](C)CO)C[C@@H](C)[C@H](CN(C)Cc2ccc(Cl)c(Cl)c2)OCCCC[C@@H](C)O3)cc1 | inactive
C[C@@H]1CN([C@@H](C)CO)C(=O)c2cc(NC(=O)C3CCCCC3)ccc2O[C@@H](C)CCCCO[C@@H]1CN(C)CC1CCCCC1 | inactive
C[C@@H]1CN([C@@H](C)CO)C(=O)Cc2cc(NC(=O)Nc3ccc(C(F)(F)F)cc3)ccc2O[C@H]1CN(C)Cc1ccc(C(F)(F)F)cc1 | active
Cc1ccc(-c2ccc3c(c2)O[C@H](CN(C)C(=O)Nc2ccc(C(F)(F)F)cc2)[C@H](C)CN([C@@H](C)CO)S3(=O)=O)cc1 | inactive
C=C1SC(Nc2c(C)cccc2C)=NC12CCCCC2 | active
C[C@H]1CCCCO[C@H](CN(C)Cc2ccc3c(c2)OCO3)[C@@H](C)CN([C@@H](C)CO)C(=O)c2cc(NC(=O)CCC(F)(F)F)ccc2O1 | inactive
CN1C(=O)c2cc(NC(=O)C3CCOCC3)ccc2OC[C@H]2O[C@H](CC(=O)NCc3ccccc3F)CC[C@@H]21 | inactive
COc1ccc(COC[C@]23N=C4SCc5ccccc5C(=O)N4[C@H](c4ccccc4O2)[C@H]3CO[Si](C)(C)C(C)(C)C)cc1 | inactive
C[C@H]1CN([C@@H](C)CO)C(=O)CCCn2nncc2CO[C@H]1CN(C)C(=O)c1ccc(N2CCN(C)CC2)cc1 | inactive
CC(C)(O)CC(=O)NCCn1ccc2ncnc(Nc3ccc(Oc4cccc(C(F)(F)F)c4)c(Cl)c3)c21 | inactive
C[C@@H]1CN([C@H](C)CO)C(=O)Cc2cc(NC(=O)Cc3ccccc3)ccc2O[C@@H]1CN(C)S(=O)(=O)c1ccc(F)cc1 | inactive
CN1C(=O)c2cc(NC(=O)Nc3ccccc3F)ccc2OC[C@@H]2O[C@H](CC(=O)NCc3ccc(-c4ccccc4)cc3)CC[C@@H]21 | inactive
O=C(C[C@@H]1CC[C@H]2[C@@H](COC[C@@H](O)CN2C(=O)Nc2ccc(Cl)c(Cl)c2)O1)NCc1ccc(Cl)c(Cl)c1 | active
NC(=O)CN1CCCCCC1=O | inactive
C[C@H](CO)N1C[C@H](C)[C@H](CN(C)Cc2ccc(-c3ccccc3)cc2)Oc2c(NC(=O)Nc3ccc4c(c3)OCO4)cccc2C1=O | inactive
C[C@H]1CN([C@@H](C)CO)C(=O)c2cccc(NC(=O)Nc3ccccc3)c2O[C@@H]1CN(C)Cc1ccc(C(F)(F)F)cc1 | inactive
